# Pf apPOL inh: Pf-apPOL DNA polymerase inhibition; 0.25% of 210,000 active; AID 1794808; Recombinant Pf-apPOL, molecular beacon fluorescence, 1.5 h; inhibition, % at 10 µM
# mHTT-CaM PPI inh: mHTT-calmodulin interaction abrogation; inhibition, % at 15 µM; AlphaScreen His-mHTT/GST-CaM binding, luminescence; P42858; 3.6% of 190,000 active;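 further: 0% = both proteins with DMSO and 100% = one protein alone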
# * marks the source's active call; other numbers are inactive results; . = no result shown; + = active, no number; ! = not active in a repeat. Sampled rows, rich in hits. Any-hit rate of the full collection: about 3.6%. No stated cut-off is given here; in the data, active means inhibition above about 50%; inactive means the rest.
SMILES,Pf apPOL inh,mHTT-CaM PPI inh
Cc1ccc(C2CCCN2C(=O)Cc2ccc(Cl)cc2)cc1 (configuration not stated),-1,58*
CCOc1ccc(-n2nc(C(=O)Nc3ccc4c(c3)OCO4)c3ccccc3c2=O)cc1,-1,6
CN(Cc1ccccc1)S(=O)(=O)c1ccc(C(=O)Nc2nc(-c3ccccn3)cs2)cc1,-3,50
COc1ccc(C=Nc2c(-c3ccc(O)c(OC)c3)nc3ccccn23)cc1O,-3,32
CNC(=O)N1CCC(n2c(C)nc(C(=O)NCc3cccc(C(F)(F)F)c3)c2C)CC1,-1,19
NC(=O)Cc1nc2ccccc2[nH]1,97*,-5
COc1cc(OC)c(OC)cc1CN1CCc2nc(Nc3ccc4c(c3)OCO4)ncc2C1,-1,50*
Cc1cccc(NC(=O)N2CCC3(CC2)NC(=O)c2ccccc2N3C)c1,0,-10
COCC1CCN(C(=O)c2cccnc2N2CCNC(c3ccccc3)C2)CC1 (configuration not stated),4,-1
COc1ccc(OCC(=O)Nc2ccc(NC(=O)c3cc4ccccc4o3)c(OC)c2)cc1,3,-2
COc1ccc(C(=O)Nc2c3c(nn2-c2ccccc2C)CS(=O)(=O)C3)cc1,-4,-2
CCOc1cc(C2c3sc(=O)[nH]c3SC3C4CCC(C4)C23)ccc1O (configuration not stated),-6,100*
O=C(c1cccc(F)c1F)N1CCCCC1,-8,-7
CN1CCCc2cc(C(CNC(=O)C34CC5CC(CC(C5)C3)C4)N3CCCC3)ccc21 (configuration not stated),5,34
COc1ccc(CNc2nc(-c3ccc(C)cc3)nnc2C)cc1,2,5
CCCCn1c(-c2ccc(S(=O)(=O)N3CCOCC3)cc2)csc1=Nc1ccccc1,-5,12
CSc1nnc2c(n1)OC(c1ccccn1)Nc1ccc(Br)cc1-2 (configuration not stated),-10,22
O=C1N(Cc2ccccc2)c2ccccc2C1(Cc1ccccc1)c1ccccc1 (configuration not stated),0,.
Cc1ccc(N2CCN(C(=O)c3sc(Nc4ccc(F)cn4)nc3C)CC2)cc1,-6,78*
CCOc1ccc(CNC(=O)c2cn(C3CCCC3)c(=O)c3c2c2ccccc2n3C)cc1,0,2
N#Cc1c(SCC(=O)c2ccc(Cl)s2)sc2c(O)cc(=O)[nH]c12,.,63*
CS(=O)(=O)N1CCCc2cc(Br)ccc21,.,-7
Cc1cccc(-n2nc3c(c2NC(=O)c2cccs2)CSC3)c1,1,38
O=C(CN1CCN(C2c3ccccc3-c3ccccc32)CC1)Nc1ccc2c(c1)OCCO2,-1,58*
Cc1onc(-c2ccccc2)c1C1=N/C(=C\C=C\c2ccccc2)C(=O)O1,-2,68*
SMILES,Pf apPOL inh,mHTT-CaM PPI inh
Cc1ccnc(Nc2nc(-c3c(C)nc4ccccn34)cs2)c1,-7,62*
O=C(NC1CCCCCC1)c1ccc(CN2C(=O)C3CCCN3C(=O)c3ccccc32)cc1 (configuration not stated),-4,10
CCOc1ccc(NC(=O)N2CCc3[nH]cnc3C2c2ccccn2)cc1 (configuration not stated),-7,94*
Cc1ccc(Cl)cc1N1CCN(C(=O)Cc2c(C(=O)O)[nH]c3ccc(Cl)cc23)CC1,0,98*
O=C(c1ccccc1)c1c(-c2ccccc2)csc1Nc1ccccc1,6,.
Cc1c(CCOC(=O)CC23CC4CC(CC(C4)C2)C3)sc[n+]1CC(=O)c1ccccc1,-4,94*
COc1ccccc1NC(=O)CSc1nc(-c2ccccc2)cn1-c1ccccc1OC,1,34
O=c1[nH]c2ccc(S(=O)(=O)N3CCN(c4ccccc4)CC3)cc2o1,-2,9
CCCn1c(C2CCN(C(=O)c3sccc3C)C2)nc2cccnc21 (configuration not stated),-1,-9
O=[N+]([O-])c1c(Cl)cc(O)c2c1C1C=CCC1C(C1CC=CCC1)N2 (configuration not stated),0,80*
CCOc1ccc(N(CC)C(=O)c2nc(C)n(C3CCN(S(C)(=O)=O)CC3)c2C)cc1,-4,12
Cc1ccc(NC(=O)N2CCC3(CC2)Nc2cc(F)ccc2-n2cccc23)cc1Cl,5,77*
c1csc(C2=NN3C(C2)c2ccccc2OC32CCCC2)c1 (configuration not stated),-1,56*
Fc1ccc(-c2nnc(-c3ccc(-n4ccnc4)nc3)o2)c(F)c1,30,9
CC(=O)c1ccc(N2CN=c3s/c(=C\c4ccc(I)o4)c(=O)n3C2)cc1,-2,9
O=S1(=O)N=C(N/N=C/c2ccccn2)c2ccccc21,.,+
Cc1noc(C)c1C1CCCN1C(=O)Cn1cc(Cl)cn1 (configuration not stated),-2,-7
CCN1CCN(C(=O)c2cnn(-c3ccc(Cl)c(Cl)c3)c2C(C)C)CC1,-21,39
COc1ccc(N(CC(=O)Nc2ccc(OCc3ccccc3)cc2)S(C)(=O)=O)cc1OC,-9,26
O=C1CCN(Cc2ccc(O)cc2)CCN1[C@H](CO)Cc1ccccc1,-1,-4
O=C1NC(=O)c2cc(-c3ccccc3)ccc21,2,-8
CCCc1cc2c(=O)c(-c3ccc4c(c3)OCCCO4)c(C)oc2cc1OC,-3,0
CN(Cc1ccccc1)C(=O)C1CC(=O)N(CCc2c[nH]c3ccc(Cl)cc23)C1 (configuration not stated),5,62*
COCC(=O)Nc1n[nH]c(C)c1-c1cccc(Cl)c1,0,2
O=C1C(N2CCOCC2)=CC(=NS(=O)(=O)c2ccc(Cl)cc2)c2ccccc21,-2,64*
SMILES,Pf apPOL inh,mHTT-CaM PPI inh
Cc1ccccc1OCc1nc(C#N)c(NCCCn2ccnc2)o1,-11,8
O=C1NC(c2ccc3c(c2)OCO3)Nc2sc3c(c21)CCCC3 (configuration not stated),-8,1
O=C(Cc1ccc(Br)cc1)N1CCCc2ccccc21,-14,-35
COc1ccc(/C=C/C2=NNC(O)(C(F)(F)F)C2)cc1 (configuration not stated),2,-8
c1cc(-c2noc(-c3cccc4[nH]ccc34)n2)cc(-c2ccn[nH]2)c1,4,62*
COC(=O)c1ccc(C(=O)Nc2nnc(-c3ccn(C(C)C)n3)o2)cc1,-3,65*
COCc1nc(C)nc(N2CCN(C(C)=O)CC2)c1Cc1cc(C)ccc1C,-3,0
CC1=NOC(=O)/C1=C/c1ccc(-c2ccc3c(c2)COC3=O)o1,-5,-1
COc1ccc(OC)c(CN2CCc3nc(Nc4ccc5c(c4)OCCO5)ncc3C2)c1,4,50*
CCOc1ccc(C=Nc2ccc(S(=O)(=O)Nc3ccccn3)cc2)cc1OCC,6,-1
O=Cc1cn[nH]c1-c1ccccc1,-4,-6
O=C(O)c1ccc(/C=C/c2ccc3cccc(O)c3n2)cc1,5,7
CCOc1ccc(Nc2cc(C)nc3ccc(Cl)cc23)cc1,-2,2
COc1ccc(Cl)cc1NC(=O)C(Cc1ccccc1)N1C(=O)C2C3CCC(C3)C2C1=O (configuration not stated),-1,32
CCCCC[C@H](C)N1C[C@H](COCc2ccccc2)Oc2cc(N3CCC[C@H]3CO)ccc2S1(=O)=O,-11,36
Clc1ccc(OCCn2cnc3ccccc32)c(Cl)c1,-6,0
COc1cc2c(cc1OC)C(COc1ccc(F)cc1)N(C(=O)c1ccc(F)cc1)CC2 (configuration not stated),-10,57*
O=C(CSc1cn(CCNC(=O)c2ccccc2F)c2ccccc12)NCc1ccco1,0,13
O=C(NCCCc1ccccc1)c1cccc(NC(=O)C2CCC2)c1,-6,-11
CSc1ccccc1-c1nnc(NC(=O)c2ccccc2F)o1,3,11
CN(C)c1ccc(NC(=O)CN2CCN(C3c4ccccc4-c4ccccc43)CC2)cc1,-2,36

# Source: PubChem BioAssay
